# Screening results: PubChem, National Center for Advancing Translational Sciences (NCATS)
# DT40 TDP1 CPT – growth inhibition of DT40 Tdp1-/-;hTDP1 cells with camptothecin (screen for TDP1 inhibitors) | chicken DT40 Tdp1-/-;hTDP1 cells + 20 nM CPT, ATP luminescence, 48 h | Potency, µM (highest dose often 46.2 µM), inactives show top-dose activity change, negative = growth inhibition, usual class: inhibitors | 420,000 compounds, 12% hits | AID 686979; note: potency is the fitted concentration of half-maximal effect; nearly all actives have a fitted effect of over 55% in size
#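 Cell growth measured by CellTiter-Glo luminescence after a minimum 48 h, 37 C compound exposure with 20 nM CPT in Tdp1-knockout DT40 cells stably expressing hTDP1, seeded 400/well; qHTS titration format.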
# IL1B secr inh – inhibitors of inflammasome signaling (IL-1 beta secretion); THP-1 LPS/ATP IL-1B secretion, AlphaLISA, 16 h; stronger effect = lower value; activity change, % at 57.5 µM; 360,000 compounds, 4.7% hits; AID 743279; in the data active = activity change below about -50%; inconclusive = mostly about -30% to -49%
#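 THP-1 cells pretreated 1 hr with compounds (up to 57.5 uM final), then stimulated with LPS (250 ng/mL final) plus ATP (1.25 mM final); secreted IL-1B measured by AlphaLISA after 16 hr, decreased signal indicating inhibition.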
# HT1080NT lethal – kills 2HG-producing HT-1080-NT fibrosarcoma cells | HT-1080-NT fibrosarcoma viability, CellTiter-Glo ATP luminescence, 48 h | Potency, µM (top dose mostly 46.1 µM), for inactives: top-dose activity, negative = less viability, hits mostly cytotoxic | 360,000 compounds, 1.6% hits;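 note: NT is the 2HG producing partner of a matched IDH1 knockdown line; potency is the fitted concentration of half-maximal effect; 0% = DMSO-treated cells and -100% = media-only wells without cells; nearly all actives have a fitted effect of over 55% in size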
#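 A 48-hour cytotoxicity screen used HT-1080-NT cells plated 2 hours before compound delivery. ATP-based CellTiter-Glo luminescence measured viability, normalized to DMSO and no-cell controls.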
# TDP1 cell noCPT – qHTS for Inhibitors of human tyrosyl-DNA phosphodiesterase 1 (TDP1): qHTS in cells in absence of CPT; 420,000 compounds, 15% hits; AID 686978, 2013; Potency, µM (top dose mostly 46.2 µM), for inactives: at the top dose activity change, negative = growth inhibition, most hits filed as inhibitors; DT40 Tdp1-/- hTDP1 cells, no CPT, ATP luminescence, 48 h; note: potency is the fitted concentration of half-maximal effect; nearly all actives have a fitted effect of over 55% in size
#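 Stably hTDP1-transfected Tdp1-null chicken DT40 cells were treated with library compounds minus camptothecin and grown for at least 48 hr at 37 °C, after which cellular ATP was quantified by luminescence.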
# HT1080 IDH1KD tx – kills HT-1080 cells with IDH1 knockdown; Potency, µM (series often up to 46.1 µM), for inactives: at the top dose activity, negative = toxicity, usual class: cytotoxic; 360,000 compounds, 2% hits; AID 686971; HT-1080 IDH1 knockdown viability, ATP luminescence, 48 h;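 note: potency is the fitted concentration of half-maximal effect; 0% = DMSO wells and -100% = cell-free medium wells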
#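 HT-1080-IDH1KD cells (IDH1 knocked down), 750/well in RPMI with 5% FBS, treated with compound 48 h at 37 degrees C. Viability by CellTiter-Glo luminescence, normalised to DMSO and no-cell wells; concentration-response curves classed.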
# * = called active by the depositor; ? = inconclusive; / = not tested or not shown; [ ] = remark or other dose. The list is not random: actives were taken first. Their share in the collection is about 19%. Unless noted, calls come from the whole dose curve; as a rule, active = well fitted curve in the direction sought with a large enough effect; inconclusive = small, poorly fitted or top-dose-only effect, or another doubt; inactive = no such curve, though single readings can be large; an effect the other way counts as inactive or inconclusive. Unless noted, % is set by controls: 0 for no effect and ±100 for the full control effect.
SMILES,DT40 TDP1 CPT,IL1B secr inh,HT1080NT lethal,TDP1 cell noCPT,HT1080 IDH1KD tx
CC(C)(C)C(=O)C(Oc1ccc(Cl)cc1)n1cncn1 (configuration not stated),14.2%,-6.5,/,-26.9%,/
COc1ccc(C(=O)c2c(C)n(CCN3CCOCC3)c3ccccc23)cc1,?,/,/,23.7µM*,/
Cn1nccc1C(=O)N1CCC2(CC1)OCCO2,-2.6%,13.1,18.2%,0.3%,12.1%
Cc1ccc([C@H]2C[C@H](n3cc(C4CC4)nn3)[C@@H](O)CN2Cc2cccs2)cc1,-30.7%,11.2,-1.3%,?,-9.1%
CCCCn1c(=O)c(C(=O)NCc2ccc(Cl)cc2)c(O)c2ccccc21,-87.2%,69.1,14.6%,?,4.7%
C[C@H]1C[C@@H]2[C@H]([C@@H](O)C[C@@]3(C)[C@H]2CC[C@]3(O)C(=O)COC(=O)CCC(=O)O)[C@@]2(C)C=CC(=O)C=C12,?,/,/,-16.0%,/
CCc1ccc2c(CN3CC=C(c4ccccc4)CC3)cc(=O)oc2c1,?,10.0,4.4%,16.4µM*,0.1%
CC(C)CN1CC[C@@]2(CCCN(C(=O)Oc3ccccc3)C2)C1,4.5%,/,/,-11.4%,/
Oc1ccc2c3c1OC1c4[nH]c5ccccc5c4C[C@@]4(O)C(C2)N(CC2CC2)CC[C@]314 (some centres not stated),?,-63.7*,?,?,?
Cc1cc(C)[n+](CCCC[n+]2c(C)cc(C)cc2C)c(C)c1,-1.3%,31.9,14.8%,-0.9%,6.3%
CC(C)CCNc1nnnc2c1sc1nc(N3CCOCC3)c3c(c12)CC(C)(C)SC3,23.1µM*,-23.8,17.4%,18.4µM*,12.3%
O=C1CCCCC1CN1CCCCC1 (configuration not stated),?,/,/,-29.6%,/
CCOC(=O)C1CCN(/C=C2\C(=O)NC(=S)N(CC)C2=O)CC1,-6.0%,-14.6,-0.6%,10.6%,9.5%
Cc1ccc(Cn2c(=O)n(CCCCC(=O)NCc3ccccc3Cl)c(=O)c3ccccc32)cc1,4.61µM*,/,/,5.17µM*,/
O=c1oc2ccccc2c(O)c1[C@H]1c2ccc(O)cc2Oc2c1c(=O)oc1ccccc21,?,-91.9*,?,23.1µM*,-18.8%
COc1ccc(O)c2c(=O)c3c(OC)cc4c(c3oc12)C1C=COC1O4 (configuration not stated),1.3µM*,20.6,?,0.92µM*,2.9%
O=C(O)c1ccccc1NC(=O)N1C[C@H]2C[C@@H](C1)c1cccc(=O)n1C2,14.3%,11.2,1.7%,7.4%,2.7%
CC(C)(C)n1nnnc1C(c1ccnc2ccccc12)N1CCC2(CC1)C(=O)NCN2c1ccccc1 (configuration not stated),?,-8.9,-0.8%,?,5.0%
O=C(CCC1CCN(Cc2ccccc2)CC1)c1ccc2c(c1)NCCCC2,?,/,/,11.9µM*,/
N#CC(C#N)=NNc1ccc(S(=O)(=O)N2CCCC2)cc1,?,-26.0,-1.8%,16.4µM*,0.8%
CN1CCCC2(CCN(C(=O)c3ccco3)CC2)C1,15.2%,/,/,-1.2%,/
CCC(C)C(=O)OC1C(O)C2C(CN3CC(C)CCC3[C@]2(C)O)C2C[C@]34O[C@@]5(O)C(OC(=O)C(C)(O)C(C)O)CCC3(C)C5C(OC(C)=O)C(OC(C)=O)C4[C@@]21O (some centres not stated),-0.9%,/,/,6.5%,/
O=C(/C=C/c1ccccc1)C1C(=O)c2ccccc2C1=O,3.66µM*,1.0,3.4%,4.61µM*,-1.8%
Nc1ccc2ccc3cccc[n+]3c2c1,?,38.6,-17.6%,-11.0%,-18.7%
C=CCOc1c(Cl)cc(CNc2ccc3[nH]c(=O)[nH]c3c2)cc1OC,13µM*,0.0,?,?,?
SMILES,DT40 TDP1 CPT,IL1B secr inh,HT1080NT lethal,TDP1 cell noCPT,HT1080 IDH1KD tx
CCCCn1nnnc1C(CCSC)N1CCC2(CC1)C(=O)NCN2c1ccccc1 (configuration not stated),23.1µM*,-21.2,0.4%,?,2.8%
CCNC1(c2cccs2)CCCCC1=O (configuration not stated),5.9%[21.1 µM],/,/,-16.5%[21.1 µM],/
COc1cc(/C=C2\C(=O)NC(=O)N(c3ccccc3)C2=O)cc(OC)c1OC,-3.6%,25.0,10.2%,-2.9%,12.0%
Cc1cccc(CN2CCN(Cc3ccc(Cl)cc3)CC2)c1,?,?,-14.7%,20.6µM*,-27.8%
COc1cc(C(=O)OCc2cc(=O)c(O)co2)ccc1OC(F)F,-5.3%,-4.9,?,-9.8%,-20.8%
CN(CCCCC(=O)/C=N/O)Cc1ccccc1 (tested in a mixture with another compound),-28.1%,-1.3,5.4%,-15.8%,1.9%
CCCCn1nnnc1C(CC)N1CCC2(CC1)C(=O)NCN2c1ccccc1 (configuration not stated),?,-2.7,7.0%,?,10.8%
O=C(CCl)c1ccc(Cl)cc1Cl,21.7µM*,/,/,13.7µM*,/
Cc1cccn2c(=O)c(/C=C(\C#N)c3nc4ccccc4s3)c(Oc3ccc(F)cc3)nc12,?,/,/,20.6µM*,/
COc1ccc(-n2nnnc2C(c2cccc3ccccc23)N2CCC3(CC2)C(=O)NCN3c2ccccc2)cc1 (configuration not stated),-92.6%,?,-14.5%,9.2µM*,-21.3%
NC(=NCCc1ccc(I)cc1)SCCCc1cnc[nH]1,14.6µM*,/,/,13µM*,/
C=CCN1CC[C@@]23c4c5ccc(O)c4O[C@H]2/C(=N\N=C2/CC[C@@]4(O)[C@H]6Cc7ccc(O)c8c7[C@@]4(CCN6CC=C)[C@@H]2O8)CC[C@]3(O)[C@@H]1C5,?,/,/,29.9µM*,/
O=C(NCC(c1ccco1)N1CCCC1)c1cccc(S(=O)(=O)N2CCc3ccccc32)c1 (configuration not stated),18.4µM*,-9.9,-6.7%,9.2µM*,-24.2%
CCc1ccc(CNCCc2ccc(F)cc2)cc1,?,-83.1*,-27.2%,?,-21.5%
O=C(/C=C/c1ccccc1)NC(=S)N1C[C@H]2C[C@H](C1)c1cccc(=O)n1C2,1.0%,-5.5,10.2%,20.4%,9.1%
Cc1[nH]c2ccc(OC(=O)N3CCOCC3)cc2c1C(=O)OC(C)C,?,-1.8,-12.0%,?,-15.1%
CC(CN)CC(=O)O (configuration not stated),-0.1%,/,/,13.2%,/
CC(C)CC(N(C)C)C1(c2ccc(Cl)cc2)CCC1 (configuration not stated),?,6.4,?,?,-6.9%
